The sample as a whole holds a higher share of hits than the screen did.
Dicer inh: inhibitors of human Dicer processing of pre-microRNA. cat-ELCCA pre-miR-21 Dicer processing, chemiluminescence; hits give high values. Q9UPY3. z-score at 25 µM. 6% of 47,000 active; in the data active means z-score above about 3, passing the limit was not always enough;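 further: plate controls were vehicle for no effect and no enzyme for full effect; higher signal means more uncleaved substrate so more Dicer inhibition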
The depositor's hits bear a star; ! = not confirmed by another sample.

SMILES	Dicer inh
COc1ccc(/C(O)=C2\C(=O)C(=O)N(CCCN3CCOCC3)C2c2ccc(OC)cc2)cc1 (stereo not given)	0.7
CCOC(=O)N1CCN(C(=O)c2ccc([N+](=O)[O-])o2)CC1	3.51*
CC1=C(C(=O)Nc2cccc(F)c2)C(c2ccsc2)C2=C(CC(C)(C)CC2=O)N1 (stereo not given)	3.74*
CCOC(=O)c1c(C)n(-c2ccc(OC)cc2)c2ccc(O)cc12	4.7*
CCCS(=O)(=O)c1c(S(=O)(=O)CCC)c2ccc(C(N)=O)cn2c1C(=O)c1ccc(F)cc1	35.1
CCc1nnc(NC(=O)c2ccccc2O)s1	4.24*
CCOC(=O)C(NC(=O)c1cccnc1SC)C(=O)OCC	-0.44
COc1cccc(C2C(C(=O)OCC3CCCO3)=C(C)NC3=C2C(=O)CCC3)c1OC (stereo not given)	0.74
CC(CN1c2ccccc2Sc2ccccc21)N(C)C (stereo not given)	3.8*!
CCOC(=O)c1cc(-c2ccc(Cl)cc2)oc1/C=N/OC(=O)c1ccccc1	-0.99
CCOC(=O)N1CCN(C2CC(=O)N(c3ccc(OC)cc3)C2=O)CC1 (stereo not given)	-0.82
Cc1nc(-c2ccc(Cl)cc2)cs1	2.62
O=c1nc(N2CCOCC2)nc(Nc2ccccc2)[nH]1	8.26*
COc1ccccc1C(=O)Oc1ccc2oc(=O)sc2c1	2.24
CSc1sc(C(=O)N/N=C/c2ccc(Cl)cc2)c2c1C1(CCC2)SCCS1	-0.17
OCCCCCCN(Cn1nnc2ccccc21)Cn1nnc2ccccc21	0.54
CC1CCN(c2nc3ccccc3nc2SCC(=O)N2CCN(C3CCCC3)CC2)CC1	1.96
Cc1cc(C)nc(NCc2ccco2)n1	-0.31
O=C(Nc1cccnc1)c1cc2c(ccc3ccccc32)o1	-0.39
C=CCOC(=O)C1=C(C)NC2=C(C(=O)CCC2)C1c1cc2c(cc1Cl)OCO2 (stereo not given)	-0.68
COc1cc(OC)c(C(F)(F)F)cc1NC(=O)c1c(OC)cccc1OC	-1.11
CCCCCOC(=O)CSc1nc2ccccc2s1	-0.75
N#CC(c1ccccc1)N1CCCCC1 (stereo not given)	-8.28
CCOc1ccc2nc(S/C=C/C(=O)c3ccc(CC)cc3)sc2c1	0.46
Cc1c(S(=O)(=O)c2ccc(Cl)cc2)csc1C(=O)NCCSCc1ccc([N+](=O)[O-])cc1	1.09
SMILES	Dicer inh
Cn1nc(-c2ccc(Br)s2)c(Br)c1C(F)(F)F	44.6*
FC(F)(F)c1cc(-c2ccc(Cl)cc2)nc2cc(-c3ccc(Cl)cc3)nn12	0.33
Cc1nnsc1C(=O)O/N=C(/N)COc1ccc(C2SCCS2)cc1	2.18
N#Cc1c(NC(=O)c2ccc(S(=O)(=O)N3CCCCC3)cc2)sc2c1CCCC2	1.24
COc1ccccc1NC(=O)Nc1nnc(COc2ccccc2F)s1	4.8*
CCC1CCCCN1Cc1c(C)[nH]c2c(C)c(C)ccc2c1=O (stereo not given)	-0.13
Cc1cc(F)ccc1S(=O)(=O)Nc1ccc2oc3c(c2c1)CC(C)CC3 (stereo not given)	6.57*
Cc1ccc(C(=O)O)cc1-n1c(C)ccc1C	0.45
COc1ccccc1C1CCN(c2nc(-c3ccccc3)ns2)CC1	0.49
CCCc1[nH]nc2c1C(c1ccc(O)cc1)C(C#N)=C(N)O2 (stereo not given)	-1.98
CCOC(=O)C1=C(C)NC2=C(C(=O)CC(C)(C)C2)C1c1ccc(C)s1 (stereo not given)	0.81
CCOC(=O)Cn1c(=O)n(-c2ccc(Cl)cc2)c(=O)c2cc(-c3ccccc3)sc21	0.05
Cc1cccc(S(=O)(=O)Nc2ccc(-c3cn4cccc(C)c4n3)cc2)c1	10.4
CSC(SC)=C(C#N)C(=O)c1cccc(C)c1	-0.63
CCC1CSC(Nc2ccc(C)c(Cl)c2)=N1 (stereo not given)	-0.71
CC(=O)C1C(=O)CC(c2ccc(Cl)cc2)CC1=O (stereo not given)	4.14
O=c1cc(CSc2n[nH]c(=O)n2-c2ccc3c(c2)OCCO3)c2ccc(O)cc2o1	-0.11
CC1CCc2oc3ccc(NS(=O)(=O)c4cccc5cccnc45)cc3c2C1 (stereo not given)	-0.24
O=C(CSc1nc2ccccc2nc1N1CCOCC1)NCc1cccs1	3.02*
CC(C)c1ccc(C2C(C#N)=C(N)Oc3cc(O)ccc32)cc1 (stereo not given)	4.93*
O=C1c2cccc3c(Br)ccc(c23)C(=O)N1Cc1ccccc1	1.52
Cc1cc(C)nc(N2CCN(C(=O)CSc3nc4ccccc4nc3N3CCOCC3)CC2)n1	1.18
CCOC(=O)N/N=C(\CN1C(=O)c2ccccc2C1=O)c1ccc(OC)cc1	2.18
CCc1nc2ccccc2n1CC(O)COc1cccc(OC)c1 (stereo not given)	33.7
CC1(C)CC2CC(C)(CN2c2ccc(C(F)(F)F)cc2[N+](=O)[O-])C1 (stereo not given)	-0.19
O=C(Nc1cccc(O)c1)C1CC(c2cccc(Br)c2)=NO1 (stereo not given)	0.55
CC(CO)NC(=O)OCC1c2ccccc2-c2ccccc21 (stereo not given)	4.9
O=C1NC2=C(C(=O)c3ccccc32)C(c2ccc([N+](=O)[O-])cc2)S1 (stereo not given)	-0.39
CSc1ccccc1NC(=O)C1CC(c2cccc(Br)c2)=NO1 (stereo not given)	-0.87
COc1cc(OC)c2nc(C)c3c(c2c1)N(c1cccc(C(F)(F)F)c1)CC3	-1.03

Screening results as filed in PubChem BioAssay.
